Each structure is given as a SMILES string. Compounds without any hit were thinned out: in the full panel of roughly 83,000, 20% have a hit.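 For each line, cells grew in 96-well plates with the test compound present at a single concentration for 48 hours.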 A number with no mark means an inactive call. Activity calls are given as the source filed them. How the source made its calls: active means growth percent below 10; inactive means the rest.

In this experiment the test system is MDA-MB-468 breast. Nature of the experiment: NCI-60 one-dose screen, 48 h (100 = growth as untreated, 0 = no growth, -100 = all killed). The conditions noted are these: 10 µM unless noted.
For the compound `O=C(Nc1ccsc1C(=O)NC1CCCCC1)c1ccc(F)cc1`, the growth was 101%.
For `C=CCn1ccc(=O)nc1SC` the value was 115%; for `CCCCCCCCCCCCC[N+](C)(C)Cc1ccccc1`, -25.3% (active).
For `COC(=O)[C@@H]1CCCN1C(=O)[C@@H]1CCCN1C(=O)[C@@H](Cc1c[nH]c2ccccc12)NC(=S)Nc1cc(C(F)(F)F)cc(C(F)(F)F)c1` the value was 2.25% (active).
The same measure for `CCCCCCCC/C=C\CCCCCCCCOc1ccc(CC(=O)NCC[N+](C)(C)C)cc1`: 60.1%; for `Nc1n[nH]c(=S)n1-c1ccc(Cl)cc1`: 97.5%; for `O=C(NNc1nc2cc(F)cc(F)c2n2cccc12)c1cnccn1`: -10.9% (active).
Regarding `O=C1Nc2cc(-c3cccc(O)c3)ccc2/C1=C/c1ccc[nH]1`, the growth was 7.4% (active).
The same measure for `c1ccc(CN2COc3c(ccc4c3OCN(Cc3ccccc3)C4)C2)cc1`: 0.865% (active); for `COc1ccc(/C=c2\sc3n(c2=O)C2C(NN=3)N(C)C(=O)N2C)cc1` (stereo not given): -8.89% (active); for `COc1ccc(-c2nc(-c3ccccc3)c(-c3ccccc3)[nH]2)cc1OC1CCCCC1`: 73.1%.
The same measure for `COc1ccc(NC(=O)c2ccc(/C=C/C(=O)c3ncc[nH]3)cc2)cc1`: 44.3%.
For `Cc1cc2c(cc1C)Nc1sc(NC(=O)CN3CCN(C)CC3)nc1C(=O)N2` the value was 105%; for `COc1ccc(C2CC(=O)c3c(nc4ccc(Cl)cc4c3N)C2)cc1` (stereo not given), 104%.
In the case of `COc1cc2c(cc1-c1c(C)noc1C)ncc1nc(C3CC3)n([C@H](C)COC(F)F)c12`, the growth is 46%.
For `O=C1c2ccccc2C(=O)c2c1ccc1c(=O)n(-c3ccccc3C(F)(F)F)nnc21` the value was -50.3% (active); for `CCC1(CC)NC(=O)c2c(c3ccc(Cl)c(Cl)c3n2C)C1C#N` (stereo not given), 106%; for `COc1cccc2c1-c1ccccc1C2=O`, 39.3%.
For `C/C(CCC(=O)O)=N/Nc1ccc([N+](=O)[O-])cc1` the value was 83.7%.
The same measure for `C(=N\Nc1ccccn1)/c1ccccn1`: -38.7% (active).
Regarding `Clc1ccc(Nc2ncc(Cc3cccc(Cl)c3Cl)s2)cc1`, the growth was 99.4%.
For `CCN(CC)c1ccc2c(cc1=O)[C@@H](NC(C)=O)CCc1cc(OC)c(OC)c(OC)c1-2` the value was 36.9%; for `O=C1/C(=C/c2ccc([N+](=O)[O-])s2)Oc2ccccc21`, -34.1% (active).
The same measure for `Clc1ccc2[nH]cc(-c3cncn3CCc3ccc4c(c3)OCO4)c2c1`: 6.19% (active); for `Oc1cccc(CCc2ccc(Oc3cc(CCc4cccc(O)c4)cc(O)c3O)cc2)c1`: 82.5%.
On to `COc1ccc(NC2=C(Cl)C(=O)c3nc(C)ccc3C2=O)cc1OC`, for which the growth is 58.1%.
For `COC(=O)/C=C1/SC(=NCc2ccccc2)N(CCc2c[nH]c3ccccc23)C1=O`, the growth is 81.1%.
Regarding `Cc1ccc(NC(=O)c2ccc(CN3CC[C@H](N(C)C)C3)c(C(F)(F)F)c2)cc1Nc1nccc(-c2cncnc2)n1`, the growth is -36.5% (active).
`CCCC(=O)Oc1ccc2ccccc2c1`: the growth is 94%.
Consider `COc1cc(C2CC(c3cccc(Nc4ccnc5cc(Cl)ccc45)c3)=NN2c2ccc(Cl)cc2)cc(OC)c1OC` (stereo not given), for which the growth is 74.4%.
As for `COc1ccc(-c2nc3ccccn3c2/C=C/C(=O)c2cc(OC)c(OC)c(OC)c2)cc1OC`, the growth is 8.94% (active).
For `COc1cc(-c2nc3cc(Cl)c(Cl)cc3[nH]2)ccc1OCC(=O)NN` the value was 100%.
With `O=C1C=CC(=O)N1c1ccc(O)cc1`, the growth was 88.9%.
For `O=S(=O)(O)c1ccc2cc(O)ccc2c1` the value was 101%.
The same measure for `Cn1nc(C(F)(F)F)c(-c2ccc(Cl)c(C(F)(F)F)c2)c1-c1ccc(OCc2ccc(Cl)cc2)cc1O`: -18.7% (active); for `COc1ncc(-c2ccc3nccc(-c4ccnnc4)c3c2)cc1NS(=O)(=O)c1ccc(F)cc1F`: -73% (active).
Consider `O=S(=O)(Nc1ccccn1)c1ccc(N=Nc2ccc(O)c3ncccc23)cc1`, for which the growth is 4.46% (active).
The same measure for `CCCCCCCCCCCCOC(=N)N(C)C`: 104%; for `O=C1OCC2=C1C(c1cccc(C(F)(F)F)c1)c1cc3c(cc1N2CCO)CCC3` (stereo not given): -1.26% (active).
The same measure for `NC(=S)NN=C1CCCCC1`: 26.4%.

Source of the values: PubChem BioAssay (NCI).
